LASV entry inh: inhibitors of Lassa virus binding or entry into cells. Lassa virus pseudotyped entry inhibition, cell-based qHTS. Potency, µM (top dose mostly 49.2 µM), for the others: at the highest dose activity change, negative = inhibition, usual class: inhibitors. actives 4.1% (n = 18,000). AID 720533
Marburg entry: blocks Marburg virus binding or cell entry. Marburg virus pseudotype entry/binding inhibition, cell-based. Potency, µM (top dose mostly 49.2 µM), without a hit: at the highest dose activity change, negative = inhibition, most hits filed as inhibitors. actives 6.5% (n = 18,000). AID 720532
Active calls of the source: *; u = inconclusive; x = no result given; ! = not active in a repeat; [ ] = remark or other dose. Hits are enriched below; roughly 7.1% of the tested compounds scored in any of these assays. The call rests on the fitted dose curve; tested in HEK293 cells. On the % scale 0 is the no-effect control and ±100 the full control effect; potency means the concentration at half of the fitted maximal effect.

SMILES	LASV entry inh	Marburg entry
COc1cccc([C@H]2NC(=O)C[C@@H]3C[C@@H](C)[C@@H](c4cccc(OC)c4)N3C(=O)C=CC[C@@H]2C)c1	44%[8.59 µM]	8%[8.59 µM]
O[C@@H](c1cc(C(F)(F)F)nc2c(C(F)(F)F)cccc12)[C@H]1CCCCN1	28µM*	10µM*
Cc1ccc2c(-c3ccnc(Nc4ccccc4)n3)c(-c3ccc(F)cc3)nn2n1	u	3.5µM*
COCC1=C(C(=O)OC)C(c2ccccc2)N(C(C)=O)C(=O)N1 (configuration not stated)	30%[8.59 µM]	1%[8.59 µM]
Oc1cc(O)cc(/C=C/c2ccc(O)c(O)c2)c1	22µM*	20µM*!
CC(N)C(O)c1cccc(O)c1 (configuration not stated)	0%	-23%
CC1=CC[C@@H](COc2ccccc2)O[C@@]2(C1)C(=O)N(Cc1ccc(Br)cc1)c1cccc(Br)c12	10%[8.59 µM]	46%[8.59 µM]
CC(=O)O[C@H]1[C@H]2O[C@]23[C@@H]2CC[C@@H]4C[C@@H](O)CC[C@]4(C)[C@H]2CC[C@]3(C)[C@H]1c1ccc(=O)oc1	0.2µM*	0.089µM*
CCCCN1CC(COc2ccccc2)Oc2cc(Br)ccc2S1(=O)=O (configuration not stated)	-19%	u
Nc1c2ccccc2nc2ccccc12 (tested in a mixture with another compound)	-7%	7.1µM*
O=S(=O)(O)c1cc(I)c(O)c2ncccc12	u	-20%
CO[C@]1(C)C[C@H]2O[C@]1(C)n1c3ccccc3c3c4c(c5c6ccccc6n2c5c31)C(=O)N(C)C4	-5%	0%
CN(C)c1ccc2nc3ccc(=[N+](C)C)cc-3sc2c1	11µM*	3.5µM*
CCCCCCCCCOc1ccc2[nH]cc(CCN)c2c1	35µM*!	10µM*
CC(NC(C)(C)C)C(=O)c1cccc(Cl)c1 (configuration not stated)	28%	3.5µM*!
Cc1ccsc1C(=CCCN1CCC[C@@H](C(=O)O)C1)c1sccc1C	-2%	10%
COC(=O)[C@@H]1CC[C@H](C)[C@@H](c2ccc(C)cc2)N1C(=O)c1ccc(C=NOC[C@@H](O)[C@H]2O[C@@H]3OC(C)(C)O[C@H]3[C@@H]2O)cc1	x	28%[8.59 µM]
COc1cccc(-n2ncc3c(NN=Cc4ccncc4)ncnc32)c1	50%	-20%
Cn1cc(C=C2C(=O)Nc3cccnc32)c2ccccc21	-23%	10%
CCN1C(N(C)CCc2ccc(Br)cc2)=NC(c2ccccc2)C(C(=O)OC)=C1C (configuration not stated)	0%[8.59 µM]	u
C=CC[C@@H]1C=CC(ON=C(C)CCC(=O)OC[C@H]2O[C@H](C#Cc3ccccc3)C=C[C@H]2Oc2ccc(C)cc2)[C@H](CO)O1 (some centres not stated)	-19%[8.59 µM]	29%[8.59 µM]
COc1ccccc1C1CN(Cc2cccc(C)n2)Cc2ccccc2O1 (configuration not stated)	7.1µM*	5.6µM*
CCCCN(CCCC)C(=S)[S-].CCCCN(CCCC)C(=S)[S-].[Zn+2]	11µM*	6.3µM*
COC(=O)c1csc(C(=O)c2c[nH]c3ccccc23)n1	-1%	-2%
CCN1C(=NCc2ccccc2)N[C@@H](CCc2ccccc2)[C@H](C(=O)OC)[C@H]1C	-7%[8.59 µM]	-18%[8.59 µM]
SMILES	LASV entry inh	Marburg entry
CC(=O)OCC(=O)[C@@]1(O)CC[C@H]2[C@@H]3CCC4=CC(=O)CC[C@]4(C)C3=CC[C@@]21C	-10%	2%
CN(C)c1nc(NC2CCC(NC(=O)c3ccc(F)c(F)c3)CC2)nc2ccccc12 (configuration not stated)	16µM*	2.8µM*
C=C[C@@H](O)C[C@H]1C=C[C@@H]2C[C@H](C=C)OP(=O)(O1)O2	9%	2%
O=C(O)c1cccnc1Nc1cccc(C(F)(F)F)c1	21%	28%
CC(CCN1CCc2nc(-c3ccccc3)c(-c3ccccc3)cc2C1)=NOC[C@@H](O)[C@H]1O[C@@H]2OC(C)(C)O[C@H]2[C@@H]1O	17%[8.59 µM]	26%[8.59 µM]
O=C(CCCN1CCN(c2ccccn2)CC1)c1ccc(F)cc1	16%[17.8 µM]	9%
CCN1C(=O)[C@@H]2[C@H]3[C@H](O)[C@H](O)CC(=NO[C@H](C)c4cn([C@H](CO)Cc5ccccc5)nn4)[C@@H]3CC[C@H]2C1=O	x	-11%[8.59 µM]
CC(C)(C)NC[C@H](O)COc1ccccc1C1CCCC1	u	7.9µM*
CN(CCO)C(=O)c1cn(C2CCN(Cc3ccc4ccccc4c3)CC2)nn1	-4%	-29%
Oc1cccc(-c2nc(-c3ccccc3)[nH]c2-c2ccncc2)c1	x	7.9µM*
CCC(=O)C[C@@H](NC(=O)OC)c1ccc(F)cc1	2%[8.59 µM]	6%[8.59 µM]
COCC=CC1=CC2=CC(=O)C(C)(OC(=O)c3cnc4ccccc4n3)C(=O)C2=CN1CCCCO (configuration not stated)	6%[8.59 µM]	46%[8.59 µM]
C[C@H]1CCC/C=C/[C@@H]2C[C@H](O)C[C@H]2[C@H](O)/C=C/C(=O)O1	1.1µM*	1.1µM*
C=C1CCC2C(C)(CO)C(O)CCC2(C)C1C/C=C1\C(=O)OCC1O (configuration not stated)	u	11µM*
CC[C@]1(O)CC2CN(CCc3c([nH]c4ccccc34)[C@@](C(=O)OC)(c3cc4c(cc3OC)N(C)[C@H]3[C@@](O)(C(N)=O)[C@H](O)[C@]5(CC)C=CCN6CC[C@]43[C@@H]65)C2)C1 (some centres not stated)	-34%	u
CC#CCN1C(=O)NC(c2ccccc2)C(C(=O)OC)=C1C (configuration not stated)	8%[8.59 µM]	u
O=C(Nc1cc(C(=O)Nc2ccc(S(=O)(=O)O)cc2S(=O)(=O)O)cc(C(=O)Nc2ccc(S(=O)(=O)O)cc2S(=O)(=O)O)c1)Nc1cc(C(=O)Nc2ccc(S(=O)(=O)O)cc2S(=O)(=O)O)cc(C(=O)Nc2ccc(S(=O)(=O)O)cc2S(=O)(=O)O)c1	-5%	-23%
Cc1cccc(C(=O)N2CCC(=O)N([C@H](COCc3ccccc3)Cc3ccccc3)CC2)c1	u	-19%
COC(=O)C1=C(C)N(CC2CC2)C(=O)NC1c1ccc(Br)cc1 (configuration not stated)	-8%[8.59 µM]	77%[8.59 µM]
O=C1C[C@@H](c2ccc(O)c(O)c2)Oc2c1ccc(O[C@@H]1O[C@H](CO)[C@@H](O)[C@H](O)[C@H]1O)c2O	-1%	u
CCOC(=O)NN=Cc1ccccc1-c1cc(OC)ccc1OC	-18%[8.59 µM]	-4%[8.59 µM]
NCCNS(=O)(=O)c1ccc(Cl)c2ccncc12	19%	-5%
C=C(C)C(=O)C=CCCCC=CC(=O)OCC	7%[8.59 µM]	7%[8.59 µM]
Cc1ccc(C(=O)N(Cc2cc3cc4c(cc3nc2N2CCOCC2)CCC4)CC2CCCO2)s1 (configuration not stated)	-4%	2%
CCOC(=O)CCN1C(=O)[C@@H]2[C@H]3[C@H](O)[C@H](O)CC(=NOCc4ccccc4)[C@@H]3CC[C@H]2C1=O	-17%[8.59 µM]	-7%[8.59 µM]
CC(C)(C)NCC(O)COc1ccc(NC(=O)NC2CCCCC2)cc1 (configuration not stated)	-10%	-9%
CN1CCN(C2=Nc3cc(Cl)ccc3Nc3ccccc32)CC1	8.9µM*!	10µM*
CCN1C(=NCc2cccc(C(F)(F)F)c2)NC(c2cccc(C(F)(F)F)c2)C(C(=O)OC)=C1C (configuration not stated)	-32%[8.59 µM]	-17%[8.59 µM]
CCN(CC)Cc1cc(Nc2ccnc3cc(Cl)ccc23)ccc1O	u	5µM*
O=c1[nH]c2ccccc2n1C1CCN(Cc2ccc(-c3[nH]c4cc5ncnc5cc4nc3-c3ccccc3)cc2)CC1	18µM*	7.1µM*

Screening results as filed in PubChem BioAssay.
